Assay outcomes deposited in PubChem by National Center for Advancing Translational Sciences (NCATS).
KB-3-1 cytotox – kills parental KB-3-1 adenocarcinoma cells; Potency, µM (top dose mostly 46.1 µM), actives largely listed as cytotoxic; 1.4% of 400,000 active; KB-3-1 viability, CellTiter-Glo ATP luminescence, 72 h; note: potency is the fitted concentration of half-maximal effect; nearly all actives have a fitted effect of over 60% in size
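Here the drug-naive KB-3-1 line serves as comparator for MDR sub-line selectivity; cells received compound titrations, 72 h at 37 °C, then CellTiter-Glo readout.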
PI4K2A inh – inhibitors of human PI4K2A; Q9BTU6; purified PI4K2A, ADP-Glo luminescence, 1 h; hits give low values; activity change, negative = inhibition, % at 76.9 µM; 0.13% of 420,000 active; AID 1346378; in the data active = activity change below about -50%; inconclusive = mostly about -30% to -49%;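 note: -100% = wells without enzyme as full effect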
Target sequence (Q9BTU6 whole entry, looked up): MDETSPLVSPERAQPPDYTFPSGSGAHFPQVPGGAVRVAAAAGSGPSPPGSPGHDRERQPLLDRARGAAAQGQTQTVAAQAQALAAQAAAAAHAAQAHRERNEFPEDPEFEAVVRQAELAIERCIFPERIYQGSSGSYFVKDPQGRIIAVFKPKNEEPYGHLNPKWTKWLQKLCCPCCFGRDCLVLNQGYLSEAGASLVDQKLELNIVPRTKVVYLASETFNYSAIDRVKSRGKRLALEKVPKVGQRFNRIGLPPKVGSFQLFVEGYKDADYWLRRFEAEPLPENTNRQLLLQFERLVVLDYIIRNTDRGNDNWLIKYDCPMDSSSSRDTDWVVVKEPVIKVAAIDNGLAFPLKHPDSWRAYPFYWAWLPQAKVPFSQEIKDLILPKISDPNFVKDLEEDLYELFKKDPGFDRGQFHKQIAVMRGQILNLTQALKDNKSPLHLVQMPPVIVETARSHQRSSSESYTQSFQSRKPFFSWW
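Compounds are screened against recombinant PI4K2A using PI as substrate and ATP, the latter dispensed at 300 microM. Reactions run one hour at ambient temperature before ADP-Glo detection; full inhibition defined by wells lacking enzyme.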
Nrf2 block – Nrf2 pathway inhibition; A549 ARE-Fluc reporter, luciferase luminescence, 18-24 h; Potency, µM (titrated, usually from 46 µM), for the others: at the top dose activity change, negative = inhibition, usual class: inhibitors; 2.1% of 360,000 active; note: potency is the fitted concentration of half-maximal effect; nearly all actives have a fitted effect of over 60% in size
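Concentration-response testing used A549 ARE_Fluc cells at 5000 cells/well. Following an 18-24 h compound incubation, viability was read by fluorescence (Ex 405/Em 525) and luciferase output by luminescence.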
A549 viability – kills or reduces viability of A549 cells in Nrf2 counter-screen; A549 ARE-Fluc cells, CellTiter-Fluor viability, 18-24 h; Potency, µM (top dose mostly 46 µM), without a hit: top-dose activity change, negative = cytotoxicity, hits mostly inhibitors; 0.16% of 390,000 active; AID 504648; note: potency is the fitted concentration of half-maximal effect
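A549 ARE-Fluc cells in 5% FBS OPTI-MEM, 5000 cells/well, rested 2 h then exposed to compounds in concentration-response for 18-24 h at 37 °C. Viability by CellTiter-Fluor fluorescence (Ex 405/Em 525) after 30 min; luciferase luminescence (BugLite, 15 min, RT) read afterwards.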
Giardia kill – kills Giardia lamblia. activity change, % at 7.66 µM, hits read low. AID 540267. 0.15% of 340,000 active. Giardia lamblia trophozoite viability; in the data active = activity change below about -80%; inconclusive = between about -30% and that limit;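 note: parasites exposed to compound for two days anaerobically before the ATP read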
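Viability, read as ATP luminescence: trophozoites at 100 cells/well, compound added, 48 hrs anaerobic at 37 deg C, then 15-30 min room-temperature development before reading.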
KB-V1 cytotox – kills drug-selected multidrug resistant KB-V1 cells. KB-V1 MDR cells viability, CellTiter-Glo, 72 h. Potency, µM (top dose mostly 46.1 µM), most hits filed as cytotoxic. 3.4% of 400,000 active. AID 1347076; note: potency is the fitted concentration of half-maximal effect; nearly all actives have a fitted effect of over 60% in size
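Luminescent ATP read-out (CellTiter-Glo, 10 min) measures survival of drug-selected KB-V1 MDR cells after 72 h, 37 degrees C compound exposure. Medium: phenol-red-free DMEM, 10% FBS. Values from fitted concentration-response curves.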
Active calls of the source: *; i = inactive; ? = inconclusive; . = no result given; ! = a repeat was not active. Sampled rows, rich in hits. Any-hit rate of the full collection: about 5.7%. Unless noted, calls come from the whole dose curve; as a rule, active = well fitted curve in the direction sought with a large enough effect; inconclusive = small, poorly fitted or top-dose-only effect, or another doubt; inactive = no such curve, though single readings can be large; an effect the other way counts as inactive or inconclusive. Unless noted, % is set by controls: 0 for no effect and ±100 for the full control effect.

SMILES	KB-3-1 cytotox	PI4K2A inh	Nrf2 block	A549 viability	Giardia kill	KB-V1 cytotox
Cc1cccc(C(=O)/C=C2/c3ccccc3CC(C)(C)N2C)c1	i	2.8	-21.7%	?	7.0	18.4µM*
O=c1c2ccccc2nnn1CSc1ccccc1	i	2.3	?	2.6%	17.8	i
CC(C)(C)n1nnnc1C(c1cccc(C(F)(F)F)c1)N1CCC(O)CC1 (centres undefined)	0.0046µM*	5.1	-14.2%	?	-7.9	i
CC(=O)c1cc(F)c(N2CCOCC2)cc1C	i	0.5	1.6%	-2.0%	7.3	?
Cc1ccc(Oc2nc3c(c(=O)n(Cc4ccccc4)c(=O)n3C)n2C)cc1C	i	-1.6	18.4µM*	1.4%	.	?
CC1=NN(S(=O)(=O)c2ccc(C)cc2)C(=O)c2ccccc2O1	i	2.5	?	-0.4%	6.4	?
Cc1ccc(-n2c(C)cc(C(=O)CSc3nncs3)c2C)cc1	23.1µM*	-3.6	?	-12.2%	8.0	?
Nc1ncc(-c2ccccc2)c(-c2ccc(OCc3ccccc3)cc2O)n1	?	0.2	23.1µM*	-14.8%	-14.8	i
CCCCN1CCN(C(=O)c2ccc(CNC(=O)c3cccc(Br)c3)cc2)CC1	.	-3.1	.	.	.	.
COc1cc(/C=C/C(=O)c2ccc3c(c2)OCCO3)cc(Br)c1OCC(=O)N(C)C	5.17µM*	-3.9	20.6µM*	?	-0.4	2.31µM*
CCOc1cc(CNCCO)cc(Br)c1OCc1ccc(Cl)cc1	?	3.2	-24.6%	0.1%	4.7	?
CCOC(=O)c1sc(NC(=O)CSc2nc(C)cc(C)n2)c(C#N)c1C	i	2.4	?	-17.9%	1.5	8.2µM*
CC(=O)NC12CC3CC(C1)CC(C(=O)Nc1cccc(S(=O)(=O)N4CCCCCC4)c1)(C3)C2	i	-0.9	-21.2%	1.5%	-8.8	14.6µM*
COc1cccc(CNc2nc(NCc3ccccc3)nc3ccsc23)c1	?	-3.3	.	.	.	9.2µM*
Cc1ccc(-c2nc3ncccn3c2NC(=O)Nc2ccc(F)cc2)cc1	.	-2.8	.	.	.	.
c1ccc(Cn2nnc3c(N4CCCC4)ncnc32)cc1	i	-2.7	.	1.8%	30.2	18.4µM*
CC(C)NC(=O)Cn1c(SCC(=O)N2c3ccccc3CC2C)nc2ccccc21 (centres undefined)	i	-1.3	.	-2.2%	2.5	i
COc1ccc(C(C(=O)NC2CCCCC2)N(C(=O)CCl)c2ccc(OC)cc2)cc1 (centres undefined)	5.8µM*	10.9	?	-23.4%	-10.9	3.66µM*
N#Cc1ccc(NS(=O)(=O)c2ccc(-c3cnc(C4CC4)o3)cc2)cc1	i	0.6	.	-12.1%	.	i
Cc1cc2cc3c(cc2n2c(SCC(=O)Nc4nc(-c5ccccc5)cs4)nnc12)OCO3	.	0.8	.	.	.	.
c1ccc(CCCNc2ncnc3nc[nH]c23)cc1	?	-6.5	13.6%	-1.4%	0.0	i
O=C(C1CCC(CNS(=O)(=O)c2cccc3nsnc23)CC1)N1CC=C(c2ccccc2)CC1 (centres undefined)	?	4.0	20.6µM*	-11.4%	-7.3	i
Nc1c(C(=O)CSc2nc3ccccc3o2)c(=O)[nH]c(=O)n1C1CC1	1.3µM*	3.2	?	0.7%	-13.8	i
Cc1cc(N)n2ncc(-c3ccccc3)c2n1	i	5.4	?	-8.4%	-5.2	i
CCCC(=O)OC12CCCN(C1)/C(=C/c1ccc(Cl)cc1)C2 (centres undefined)	.	-4.2	.	.	.	.
SMILES	KB-3-1 cytotox	PI4K2A inh	Nrf2 block	A549 viability	Giardia kill	KB-V1 cytotox
CCC(CC)C(=O)Nc1nnc(S(=O)(=O)N(C)c2cc(C)cc(C)c2)s1	.	-4.5	20.6µM*	-5.8%	.	.
S=C(Nc1ccccc1)OC1CCC12CCC(c1ccccc1)CC2 (centres undefined)	.	-5.6	.	.	.	.
CC1CCC/C=C/C(=O)c2c(O)cc(O)cc2CC(=O)O1 (centres undefined)	10.3µM*	?	5.8µM*	13µM*	20.5	?
COc1ccc(C2C3=C(Nc4ncnn42)c2ccccc2CCC3)cc1 (centres undefined)	i	-2.5	-27.2%	-3.0%	-1.6	i
CCOc1ccc(C(=O)c2cc([N+](=O)[O-])ccc2N2CCOCC2)cc1	0.0291µM*	-2.7	20.5%	-17.5%	5.0	?
Cc1cc(/C=N\NC(=O)CC(=O)NC2CCCCC2)c(C)n1-c1cccc(Cl)c1Cl	?	1.3	-5.0%	15.1%	-6.2	23.1µM*
CN(C)c1ccc(CC2CCc3ccccc32)cc1 (centres undefined)	i	.	.	.	.	i
CC(Sc1nnnn1-c1ccccc1)C(=O)Nc1ccc(Cl)cn1 (centres undefined)	i	8.9	?	-13.6%	-0.8	18.4µM*
N#Cc1cc2c(nc1SCC(=O)NCc1ccc3c(c1)OCO3)CCCCC2	i	3.8	7.2%	12.7%	15.7	13µM*
CC(C)n1nc(C(=O)Nc2ccccc2N2CCOCC2)c2ccccc2c1=O	i	-6.1	20.3%	10.0%	13.3	3.66µM*
COc1ccc(Oc2nc(-c3ccccn3)ncc2OC)cc1	i	-21.9	-21.8%	-13.7%	9.3	i
Cc1ccc(C)c(Nc2ncnc3onc(C)c23)c1	i	-2.8	4.3%	-7.0%	.	i
COc1ccc(NC(=O)Cn2nnc(-c3ccccc3NC(=O)c3cccs3)n2)cc1	?	-9.3	18.4µM*	-14.2%	-20.9	i
O=C(c1ccc2c(c1)OCCO2)N1CCN(c2nc(-c3cccs3)nc3ccccc23)CC1	.	.	?	-17.1%	-2.1	.
CC(C)N(C(=O)N1CCN(c2ccnc3cc(Cl)ccc23)CC1)C(C)C	i	-0.8	9.2µM*	-3.6%	-23.2	?
CCCc1nc2oc3c(NCCN4CCOCC4)ncnc3c2c2c1CCCC2	i	-8.0	?	15.1%	-7.8	1.84µM*
O=C(NCC1CCCO1)c1cc([N+](=O)[O-])ccc1N1CCC(Cc2ccccc2)CC1 (centres undefined)	4.61µM*	3.6	?	?	12.2	?
COc1ccc(C(=O)N2CCN(c3nc4ccccc4o3)CC2)cc1OC	i	0.4	18.4µM*	1.7%	-5.2	?
O=[N+]([O-])c1ccc(CN2CCCCCC2)cc1	i	2.5	6.9%	-0.4%	22.5	i
O=C(CSc1ccc(-c2ccccn2)nn1)Nc1ccc(F)c(F)c1	?	7.2	3.26µM*	-8.2%	-21.1	?
